Screening results (PubChem BioAssay)
KCNQ2 enhance: KCNQ2 (rat) channel potentiation. B-score at 10 µM. O88943. AID 2239. CHO-K1 KCNQ2, FluxOR thallium flux fluorescence; stronger effect = higher value. actives 0.54% (n = 310,000);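 active = fluorescence ratio B-score at least 3 SD of library B-scores, with initial fluorescence B-score within 3 of them, cut at about 5.3 in these data; same plate scores as AID 2156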;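 also: B-score of peak minus minimum over baseline fluorescence ratio after K+ and Tl+ stimulus; positive B-score means potentiation of KCNQ2 with more thallium influx and brighter signal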
KCNQ2 inh: blocks the rat KCNQ2 potassium channel. O88943. CHO-K1 KCNQ2, FluxOR thallium flux, 20 min; stronger effect = lower value. B-score at 10 µM. actives 1.1% (n = 310,000). AID 2156;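 active = fluorescence ratio B-score at most minus 3 library SDs, with starting brightness B-score within 2 library SDs, cut at about -5.5 in these data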
Kir21 confirm: confirmation of mouse Kir2.1 potassium channel inhibitors; AID 2032; Tl flux remaining, % of negative control (stronger effect = lower value), % at 10 µM; shares compounds with KCNQ2 enhance; Kir2.1-expressing cells, FluxOR thallium flux fluorescence; stronger effect = lower value; actives 41% (n = 2,300);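 active = Primary-screen hit whose thallium flux fell at least 3 control SD below untreated wells in both duplicates, with normal baseline fluorescence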
Target sequence (P35561 whole entry, looked up): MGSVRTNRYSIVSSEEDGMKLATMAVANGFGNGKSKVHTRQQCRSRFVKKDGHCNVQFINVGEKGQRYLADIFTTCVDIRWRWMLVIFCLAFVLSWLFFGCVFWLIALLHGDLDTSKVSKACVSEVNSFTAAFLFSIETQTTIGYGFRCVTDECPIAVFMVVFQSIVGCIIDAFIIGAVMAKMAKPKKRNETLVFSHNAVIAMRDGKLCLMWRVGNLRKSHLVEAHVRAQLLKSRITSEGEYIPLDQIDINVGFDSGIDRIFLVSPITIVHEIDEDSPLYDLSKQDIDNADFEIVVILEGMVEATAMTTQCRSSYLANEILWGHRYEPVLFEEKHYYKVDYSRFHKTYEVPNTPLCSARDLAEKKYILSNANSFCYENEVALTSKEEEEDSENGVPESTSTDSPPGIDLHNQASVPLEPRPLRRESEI
HEK293 ctr: alters thallium flux in parental HEK293 cells, Kir2.1 counter-screen | actives 19% (n = 2,300) | FluxOR signal as % of negative control (100 = no effect), % at 10 µM | AID 2105 | FluxOR thallium flux fluorescence; 0% = unstimulated blank wells | shares compounds with KCNQ2 enhance;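 active = dye signal at least 3 control SD above or below untreated wells in both duplicates, raw fluorescence within 3, either direction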;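 also: percent is based on the flux ratio of peak minus minimum fluorescence over baseline F0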
CHO-K1 Tl ctr: alters thallium flux in parental CHO-K1 cells, KCNQ2 counter-screen; AID 2282; shares compounds with KCNQ2 enhance; actives 43% (n = 1,200); activity increase over 3SD of controls, % at 10 µM; FluxOR thallium flux fluorescence; zero = vehicle mean+3SD, 100% = vehicle-minus-blank window;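 active = signal rise of at least 3 SD above the untreated control mean, in both duplicate wells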;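 also: counter screen of KCNQ2 potentiator hits so any rise reflects channel-independent effects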
KCNQ1 sel pot: selectivity of KCNQ2 potentiators: effect on human KCNQ1; CHO KCNQ1 stable, FluxOR thallium flux fluorescence; beyond 3SD, as % of vehicle-control signal; actives 28% (n = 1,200); activation over 3SD threshold, % at 10 µM; shares compounds with KCNQ2 enhance;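 active = fluorescence ratio rise of at least 3 SD of vehicle wells above their mean, in both replicate wells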
KCNQ2 pot confirm: rat KCNQ2 channel potentiator confirmation | shares compounds with KCNQ2 enhance | CHO-KCNQ2 cells, FluxOR thallium flux fluorescence | potentiation, less the hit threshold, % at 10 µM | actives 68% (n = 1,200);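 active = fluorescence ratio rising 3 SD or more over the vehicle control mean in both replicates, plus primary screen hit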;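 also: peak minus minimum thallium fluorescence divided by baseline after K/Tl stimulus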
Kir2-1 sel: selectivity of KCNQ2 potentiators: effect on mouse Kir2.1; activity over 3SD threshold, % at 10 µM; HEK293 Kir2.1, FluxOR thallium flux fluorescence; actives 2% (n = 1,200); shares compounds with KCNQ2 enhance;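 active = fluorescence ratio rise of at least 3 SD above the vehicle-control mean, seen in both replicates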
KCNQ2 W236L pot: potentiates the retigabine-insensitive rat KCNQ2 W236L mutant channel; shares compounds with KCNQ2 enhance; CHO KCNQ2-W236L, automated patch clamp current; current increase over 3SD of negative controls (%), stronger effect = higher value, % at 25 µM; actives 10% (n = 940);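 active = current increase at least 3 SD of the untreated controls above them in both duplicate recordings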
Numbers stand for hits; – = inactive; · = no result shown. This is a sample that favours compounds with a hit; in the whole collection about 1.6% have one here.

SMILES	KCNQ2 enhance	KCNQ2 inh	others
O=C(Nc1ccc(F)cc1)c1c(O)c2c(n(Cc3ccccc3)c1=O)CCCC2	·	–
Clc1ccc(C[n+]2c(-c3ccccc3)cc(-c3ccccc3)cc2-c2ccccc2)cc1	–	-7.2	Kir21 confirm=17%;HEK293 ctr=–
FC(F)(F)c1ccc(NC2=NCCCS2)cc1	–	–
O=C(CCCN1CCC2(CC1)C(=O)NCN2c1ccccc1)c1ccc(F)cc1	6	–	Kir21 confirm=–;HEK293 ctr=–;CHO-K1 Tl ctr=5.3;KCNQ1 sel pot=64;KCNQ2 pot confirm=17;Kir2-1 sel=–;KCNQ2 W236L pot=–
CC(=O)c1cccc(NC(=O)N2C[C@H]3C[C@@H](C2)c2cccc(=O)n2C3)c1	–	–
COc1cc(/C=C/[N+](=O)[O-])ccc1OC(=O)c1cccnc1	·	–
CC1CCC2[C@@H](C)C(=O)OC3O[C@]4(C)CCC1C32OO4 (stereo partly specified)	–	–
CSc1ccc(CN2CCN(C(=O)Cc3ccccc3)CC2)cc1	–	–
COc1ccc2ccccc2c1CNCCc1ccccc1	·	–	Kir21 confirm=38%;HEK293 ctr=–
Cn1c(O)c(Cc2cccc(Cl)c2Cl)c(=O)n(C)c1=O	–	–
CCOc1cc2c(cc1OCC)-n1cccc1C(c1cc(OC)ccc1F)NC2 (stereo unspecified)	·	–
O=P(Nc1ccccc1)(Oc1ccccc1)Oc1ccccc1	–	–
C[C@]12N[C@H](Cc3ccccc31)c1ccccc12	–	–
